Reference: PubChem BioAssay AID1851 (National Center for Advancing Translational Sciences (NCATS), 2009)
The whole screen tested about 16,000 compounds, of which about 5,700 (36%) were called active. Roughly 24% stayed inconclusive and do not appear here. Calls come from the whole dose curve; as a rule, active = well fitted curve in the direction sought with a large enough effect; inconclusive = small, poorly fitted or top-dose-only effect, or effect the other way; inactive = no such curve, though single readings can be large or run the other way. The list shows a part of the results.

Target: Cytochrome P450 1A2 (Homo sapiens) (UniProt P05177)
Test: Cytochrome panel assay with activity outcomes
Details: recombinant CYP, pro-luciferin dealkylation, luminescence, p450-cyp1a2; series mostly up to 57.1 µM
% is set by controls: 0 for no effect and ±100 for the full control effect.

Cytochrome P450 1A2 (Homo sapiens), sequence (P05177 whole entry, looked up): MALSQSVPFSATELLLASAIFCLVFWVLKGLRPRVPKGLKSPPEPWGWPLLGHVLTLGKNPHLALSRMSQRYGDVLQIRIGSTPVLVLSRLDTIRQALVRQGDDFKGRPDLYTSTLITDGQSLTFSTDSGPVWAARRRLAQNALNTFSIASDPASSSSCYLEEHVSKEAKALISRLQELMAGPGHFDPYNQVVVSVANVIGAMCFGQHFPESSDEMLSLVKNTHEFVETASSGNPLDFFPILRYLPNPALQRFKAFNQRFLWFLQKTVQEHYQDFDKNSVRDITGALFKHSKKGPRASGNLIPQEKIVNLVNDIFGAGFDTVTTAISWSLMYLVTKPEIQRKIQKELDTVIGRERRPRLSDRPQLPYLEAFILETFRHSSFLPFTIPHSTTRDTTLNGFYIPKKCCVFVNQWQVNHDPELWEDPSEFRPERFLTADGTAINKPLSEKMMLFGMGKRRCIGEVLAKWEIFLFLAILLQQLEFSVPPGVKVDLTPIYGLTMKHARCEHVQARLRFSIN

AC50, active:
Cc1nnc(-c2cccc(Br)c2)c2cn(-c3ccc(Br)cc3)nc12 0.891 µM
O=C(OCc1cccc(F)c1)c1ccc2c(c1)-c1ccccc1C2=O 3.55 µM
CCCCOC(=O)NS(=O)(=O)c1sc(CC(C)C)cc1-c1ccc(Cn2c(CC)nc3c(C)cc(C)nc32)cc1 31.6 µM
COc1cccc(Nc2ncc3nc(-c4cccs4)c(=O)n(CCC#N)c3n2)c1 2.51 µM
CCOC(=O)c1c(NC(=O)Cn2cc([N+](=O)[O-])cn2)sc2c1CCC2 2.82 µM
COc1ccc(-n2c(=O)c(-c3cccs3)nc3cncnc32)cc1 10 µM
Cc1noc(C)c1-c1ccc2ncnc(N3CCOCC3)c2c1 12.6 µM
CCN(CC)C[C@@H](O)c1ccc2ccc3ccccc3c2c1 0.794 µM
Cn1c(=O)n(C)c2cc(/C=N/n3cnnc3)ccc21 6.31 µM
Cc1ccc(N(CCC#N)C(=O)CSc2ccc3c(c2)OCCO3)cc1 2 µM
CCNc1ncc2ncc(=O)n(C3CC3)c2n1 3.16 µM
COCCNc1nc(-c2cccc(NS(C)(=O)=O)c2)nc2ccccc12 3.16 µM
O=C(COc1cccc2ccccc12)NNC(=O)c1cccs1 8.91 µM
COc1cc2ccc([C@H](C)NCC#N)cc2cc1OC 0.501 µM
CCc1c(C)nc2ncnn2c1NCCc1ccc(OC)cc1 15.8 µM
O=C(NC(=S)N(Cc1ccccc1)Cc1ccccc1)c1ccccc1F 11.2 µM
COc1ccc2c(c1)c(CC(=O)O)c(C)n2Cc1ccc(Cl)cc1 31.6 µM
COc1cc(/C=C(\C#N)c2nc3c(s2)CC(C)CC3)ccc1O (stereo unspecified) 1.12 µM
CCn1c(SCC(=O)NC2CCCCC2)nc2c(c1=O)SC(C)C2 (stereo unspecified) 14.1 µM
Fc1ccc(Nc2ccnc(-c3ccc4c(c3)OCO4)n2)cc1 0.631 µM
CCN1/C(=C/c2ccc3cccc(C)c3[n+]2CC)Sc2ccccc21 14.1 µM
COc1ncc2nc(-c3ccc(F)cc3)c(=O)n(Cc3ccc(F)cc3)c2n1 1.58 µM
CCOc1ccc(N2C(=O)CS/C2=N/NC(=O)COc2ccc3ccccc3c2)cc1 14.1 µM
Cn1ncc([N+](=O)[O-])c1C(=O)Nc1ccc2c(c1)OCCO2 1.26 µM
COc1ccc(CCC(C)Nc2cccc(F)c2)cc1 (stereo unspecified) 3.55 µM
C/C(=N\Nc1nc(N)cc(Cl)n1)c1cccc([N+](=O)[O-])c1 11.2 µM
CC(=O)COc1ccc2c(C)c(C)c(=O)oc2c1 1 µM
S=C(Nc1ccccc1)Nc1ccc(OCc2ccccc2)cc1 5.62 µM

AC50, inactive:
COc1ccc(Oc2ncc3nc(-c4cccs4)c(=O)n(Cc4cccc(OC)c4)c3n2)cc1
O=C(c1cc(C(F)(F)F)cc(C(F)(F)F)c1)N1CCC2(CCCN(Cc3ccncc3)C2)CC1
COc1cccc(Cn2c(=O)c(-c3cc(F)cc(F)c3)nc3cnc(N4CCN(C)CC4)nc32)c1
CCOC(=O)C1=NNC2(c3ccc(Cl)cc3)C(=O)N(c3cc(C)cc(C)c3)C(=O)C12 (stereo unspecified)
COc1ccc(NC(=O)COc2ccc(CNCCCN3CCOCC3)cc2OC)cc1
CCS(=O)(=O)N1CCC(C(=O)NCC2CCCO2)CC1 (stereo unspecified)
CC[C@@]12CCCN3CCc4c(n(c5ccccc45)[C@](O)(C(=O)OC)C1)[C@H]32
CCCc1cc(=O)oc2cc(OCc3cc(OC)c(OC)c(OC)c3)c(Cl)cc12
CC(C)CN1CCCC2(CCN(S(=O)(=O)c3ccccc3)CC2)C1
O=C1CCN(S(=O)(=O)c2ccccc2)N1
Cn1c(=O)n(CCC(=O)O)c2ccccc21
COc1ccc(N2CC(C(=O)Nc3cc(C)on3)CC2=O)cc1 (stereo unspecified)
COc1cc(C2C(C#N)=C(N)N(c3sc4c(c3C#N)CCCC4)C3=C2C(=O)CC(C)(C)C3)cc(OC)c1OC (stereo unspecified)
CCCS(=O)(=O)N1CCCC(C(=O)NCCN2CCOCC2)C1 (stereo unspecified)
COCc1nnc(NC(=O)CC(c2ccccc2)c2ccccc2)s1
CC(C)CC(c1nnnn1C(C)C)N1CCN(c2ccccc2)CC1 (stereo unspecified)
N[C@H](CCC(=O)NCS(=O)(=O)O)C(=O)O
CC(=O)N[C@H]1[C@@H](O[C@@H](C)C(=O)O)[C@H](O)[C@H](CO)O[C@@H]1O
Cc1c(CCO)c(=O)n(C)n1C(=O)c1ccc(F)cc1
CC(C)C[C@H](NC(=O)[C@@H](O)[C@H](N)Cc1ccccc1)C(=O)O

activity, negative = inhibition, inactive:
CC(C)(C)c1ccc(OC(=O)Nc2ccc(O)c(C(=O)O)c2)cc1 6.5% [at 2.29 µM]
CN1CCC(=C2c3ccccc3Sc3ccccc32)CC1 -17.4% [at 25.6 µM]
CC(=O)OCC(=O)[C@]12OC(C)(C)O[C@@H]1C[C@H]1[C@H]3CC=C4C[C@@H](O)CC[C@]4(C)[C@H]3CC[C@]12C 4.12% [at 11.4 µM]
O=C(O)CCNc1ncnc2nc[nH]c12 -6.59% [at 11.4 µM]
C/C(=N/S(=O)(=O)c1ccc(Cl)c(Cl)c1)OCC(C)(C)C -4.08% [at 11.4 µM]
O=C(N/N=C\c1cccc(O)c1)c1ccncc1 -15.7% [at 11.4 µM]
S=c1nc[nH]c2c1ncn2Cc1ccco1 -16.3% [at 11.4 µM]
CNc1ncnc2c1ncn2[C@@H]1O[C@H](CO)[C@@H](O)[C@@H]1O 13.3% [at 25.6 µM]
O=C(O)[C@@H]1[C@@H]2C[C@@H]3[C@@H](OC(=O)[C@@H]31)[C@H]2Br -4.92% [at 11.4 µM]
CC(C)CO/N=C1/C[C@@H](O)[C@@H](O)[C@@H]2[C@H]3C(=O)N(c4ccc(F)cc4F)C(=O)[C@@H]3CC[C@@H]12 -0.174% [at 11.4 µM]
Cc1ccc([C@@H](O)c2cnc(C)n2Cc2ccccc2)cc1 -10.8% [at 11.4 µM]
CN(C)CCOC(=O)c1ccc(N)cc1 1.14% [at 11.4 µM]
Cc1ccc2ccccc2c1CSc1nc(N)nc2c1ncn2CC(C)C -20.8% [at 2.29 µM]
